PubChem BioAssay (Tox21)
“And” between values parts separate entries of the source, which are not always exact repeats. Equal values may be shown once. The source made the active and inactive calls. Unless noted, calls come from the whole dose curve; as a rule, active = well fitted curve in the direction sought with a large enough effect in the repeat runs; inconclusive = weak or mixed curves; inactive = no such curve, though single readings can be large; an effect the other way counts as inactive or inconclusive.

What was measured:
[1] = qHTS assay to identify small molecule antagonists of the thyroid receptor (TR) signaling pathway - cell viability counter screen (AID 743064); note: nearly all actives have a fitted effect of over 50% in size; note: potency is the fitted concentration of half-maximal effect
Method in brief: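 Compounds were tested on GH3.TRE-Luc cells in the presence of T3 at 1 nM final. Following 23.5 h at 37 °C, cell viability was quantified by CellTiter-Fluor.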

[2] = qHTS assay to identify small molecule antagonists of the thyroid receptor (TR) signaling pathway (AID 743065); note: nearly all actives have a fitted effect of over 55% in size; note: potency is the fitted concentration of half-maximal effect; for activity, negative = inhibition: series mostly up to about 70 µM
Method in brief: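 GH3.TRE-Luc rat pituitary cells (two TREs driving luciferase) were dosed with compound, then stimulated with 1 nM T3 (final) for 23.5 h at 37 C. ONE-Glo luminescence was the read-out, with CellTiter-Fluor fluorescence as the cytotoxicity counter-screen.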

[3] = test system: thyroid hormone receptor (rat, GH3 cells); assay: qHTS assay to identify small molecule agonists of the thyroid receptor (TR) signaling pathway (AID 743066; calls by dose curve)
[4] = molecular target: Estrogen receptor (Homo sapiens) (UniProt P03372); assay: qHTS assay to identify small molecule antagonists of the estrogen receptor alpha (ER-alpha) signaling pathway (AID 743069; active = well fitted curve in the direction sought with a large enough effect in the signal ratio in the repeat runs, not every such curve was filed as active; inconclusive = weak or mixed curves, or effect the other way; inactive = no such curve, though single readings can be large or run the other way; the % refers to the signal ratio; note: potency is the fitted concentration of half-maximal effect)
Method in brief: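 Beta-lactamase FRET fluorescence is read after 2 hr at room temperature with LiveBLAzer B/G substrate. Before that, ER-alpha-bla HEK293 cells sit 4 hr after plating, then receive compound plus 17beta-estradiol and incubate 18 hr at 37C.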

[5] = qHTS assay to identify small molecule antagonists of the estrogen receptor alpha (ER-alpha) signaling pathway - cell viability counter screen (AID 743074; calls by dose curve;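 note: HEK293 cells carrying ER-alpha-UAS-bla reporter stimulated with 17beta-estradiol; nearly all actives have a fitted effect of over 45% in size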)
[6] = molecular target: Estrogen receptor (Homo sapiens) (UniProt P03372); assay: qHTS assay to identify small molecule agonists of the estrogen receptor alpha (ER-alpha) signaling pathway (AID 743075; calls by dose curve;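 note: HEK293 GripTite cells with ER-alpha and UAS-driven beta-lactamase reporter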)
[7] = molecular target: Estrogen receptor (Homo sapiens) (UniProt P03372); assay: qHTS assay to identify small molecule agonists of the estrogen receptor alpha (ER-alpha) signaling pathway using the BG1 cell line (AID 743079); note: nearly all actives have a fitted effect of over 20% in size; note: potency is the fitted concentration of half-maximal effect
[8] = qHTS assay to identify small molecule antagonists of the estrogen receptor alpha (ER-alpha) signaling pathway using the BG1 cell line - cell viability counter screen (AID 743081);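 note: compound given together with 17beta-estradiol as the ER stimulus; series mostly up to about 70 µM; nearly all actives have a fitted effect of over 45% in size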
Aromatase (Homo sapiens) = Aromatase (Homo sapiens) (UniProt P11511); assay: qHTS assay to identify aromatase inhibitors (AID 743083); note: series mostly up to about 70 µM; nearly all actives have a fitted effect of over 55% in size
[9] = qHTS assay to identify aromatase inhibitors - cell viability counter screen (AID 743084);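 note: cells stimulated with testosterone during compound exposure; nearly all actives have a fitted effect of over 55% in size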
[10] = molecular target: Aryl hydrocarbon receptor (Homo sapiens) (UniProt P35869); assay: qHTS assay to identify small molecule that activate the aryl hydrocarbon receptor (AhR) signaling pathway (AID 743085);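 note: HG2L7.5c1 human HepG2 liver cells with stably integrated DRE-driven firefly reporter; series mostly up to about 70 µM; nearly all actives have a fitted effect of over 15% in size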
Method in brief: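 24 h compound exposure, 37C, HepG2-derived HG2L7.5c1 cells with DRE-responsive luciferase. Readouts: fluorescence viability, then luminescence at room temperature after 30 min.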

[11] = qHTS assay to identify small molecule that activate the aryl hydrocarbon receptor (AhR) signaling pathway - cell viability counter screen (AID 743086); note: nearly all actives have a fitted effect of over 45% in size; note: potency is the fitted concentration of half-maximal effect;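 for viability change, negative = cytotoxic: HepG2 liver cells carrying the AhR DRE luciferase reporter; series mostly up to about 70 µM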
Method in brief: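 HepG2-AhR-luc (HG2L7.5c1) cells, 4000/well, treated 24 h at 37 C with compound; viability measured as CellTiter-Fluor fluorescence after 30 min in the same wells as the luciferase read.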

[12] = molecular target: Peroxisome proliferator-activated receptor gamma (Homo sapiens) (UniProt P37231); assay: qHTS assay to identify small molecule agonists of the peroxisome proliferator-activated receptor gamma (PPARg) signaling pathway (AID 743094; active = well fitted activation curve with a large enough effect in the signal ratio in the repeat runs, not every such curve was filed as active; inconclusive = weak or mixed curves, or effect the other way; inactive = no such curve, though single readings can be large or run the other way; the % refers to the signal ratio)
Method in brief: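 Reporter activation was scored by fluorescence of cleaved LiveBLAzer B/G substrate (1 h, room temperature) in PPARg-bla HEK293H cells previously treated 17 h at 37C with DMSO-dissolved compounds.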

[13] = qHTS assay for small molecule agonists of the antioxidant response element (ARE) signaling pathway - cell viability counter screen (AID 743203; calls by dose curve; note: nearly all actives have a fitted effect of over 55% in size)
Method in brief: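 Viability counter screen: stably transfected ARE-bla HepG2 line, 16 hrs compound exposure at 37C/5% CO2, ATP-based CellTiter-Glo luminescence measured in the reporter wells.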

[14] = qHTS assay for small molecule activators of the heat shock response signaling pathway - cell viability counter screen (AID 743209); note: nearly all actives have a fitted effect of over 50% in size
Method in brief: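 Viability of HSE-bla HeLa cells is measured with CellTiter-Glo in the wells already used for the reporter read. Compound exposure lasts 5 h at 37 C, and luminescence is read after 30 min at room temperature.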

[15] = qHTS assay for small molecule activators of the heat shock response signaling pathway (AID 743210; active = well fitted activation curve with a large enough effect in the signal ratio in the repeat runs, with a control signal flat, not every such curve was filed as active; inconclusive = weak or mixed curves; the % refers to the signal ratio;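 note: HeLa cells with beta-lactamase reporter driven by heat shock elements; series mostly up to about 63 µM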)
Method in brief: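 Beta-lactamase reporter read-out: FRET substrate fluorescence after 2.5 h at RT, following 5 h compound treatment at 37 C of HeLa cells carrying HSE-driven bla reporter; quantitative HTS format.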

[16] = qHTS assay to identify small molecule antagonists of the estrogen receptor alpha (ER-alpha) signaling pathway using the BG1 cell line (AID 743080; calls by dose curve;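 note: BG1 cells stimulated with 17beta-estradiol alongside compound; series mostly up to about 70 µM; nearly all actives have a fitted effect of over 25% in size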)
Method in brief: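 Quantitative HTS on the Tox21 10K library: BG1 cells with endogenous ER-alpha and ERE-luciferase reporter, 17beta-estradiol stimulation, 21.5 h compound exposure, luminescence endpoint with parallel fluorescence cytotoxicity counter-read.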

[17] = molecular target: Peroxisome proliferator-activated receptor gamma (Homo sapiens) (UniProt P37231); assay: qHTS assay to identify small molecule antagonists of the peroxisome proliferator-activated receptor gamma (PPARg) signaling pathway (AID 743191; calls by dose curve; note: nearly all actives have a fitted effect of over 30% in size; note: potency is the fitted concentration of half-maximal effect; for ratio activity, negative = inhibition: series mostly up to about 63 µM)
Method in brief: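 GeneBLAzer PPARg UAS-bla HEK293H cells, 5 h post-plating, exposed to compounds 17 h at 37C. LiveBLAzer B/G FRET substrate added for 1 h at room temperature; beta-lactamase reporter read by fluorescence intensity.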

[18] = qHTS assay to identify small molecule antagonists of the peroxisome proliferator-activated receptor gamma (PPARg) signaling pathway - cell viability counter screen (AID 743194); note: nearly all actives have a fitted effect of over 55% in size
Method in brief: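 Cytotoxicity counter screen in PPARg-bla HEK293H cells, same wells as reporter assay. Compounds plus 50 nM rosiglitazone (final) for 17 h at 37 C, then viability read by CellTiter-Glo luminescence.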

[19] = qHTS assay for small molecule agonists of the antioxidant response element (ARE) signaling pathway (AID 743202; active = well fitted activation curve with a large enough effect in the signal ratio in the repeat runs, not every such curve was filed as active; inconclusive = weak or mixed curves, or effect the other way; inactive = no such curve, though single readings can be large or run the other way; the % refers to the signal ratio; note: potency is the fitted concentration of half-maximal effect)
Method in brief: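 HepG2 ARE-bla reporter line, 2,000 cells/well; 5 h preincubation 37 C/5% CO2; compound (DMSO) 16 h 37 C; B/G FRET substrate 2 h RT; fluorescence intensity.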
% is set by controls: 0 for no effect and ±100 for the full control effect.

Chain of Estrogen receptor (Homo sapiens) (P03372 whole entry, looked up): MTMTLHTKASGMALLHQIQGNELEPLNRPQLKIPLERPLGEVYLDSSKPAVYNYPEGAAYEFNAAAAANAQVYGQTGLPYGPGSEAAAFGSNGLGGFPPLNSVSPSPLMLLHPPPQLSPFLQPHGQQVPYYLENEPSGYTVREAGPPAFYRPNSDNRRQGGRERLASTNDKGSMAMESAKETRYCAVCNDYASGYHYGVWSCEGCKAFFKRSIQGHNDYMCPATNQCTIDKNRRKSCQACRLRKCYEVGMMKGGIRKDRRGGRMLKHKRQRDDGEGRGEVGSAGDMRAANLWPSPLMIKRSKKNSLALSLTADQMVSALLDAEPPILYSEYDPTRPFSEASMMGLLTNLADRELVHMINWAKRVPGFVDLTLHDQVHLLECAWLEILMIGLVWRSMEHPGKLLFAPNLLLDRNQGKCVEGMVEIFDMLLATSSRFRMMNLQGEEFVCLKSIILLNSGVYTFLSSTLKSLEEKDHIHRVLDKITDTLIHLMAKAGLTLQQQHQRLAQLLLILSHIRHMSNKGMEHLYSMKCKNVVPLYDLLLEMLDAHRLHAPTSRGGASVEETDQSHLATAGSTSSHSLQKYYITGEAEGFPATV
Chain of Aromatase (Homo sapiens) (P11511 whole entry, looked up): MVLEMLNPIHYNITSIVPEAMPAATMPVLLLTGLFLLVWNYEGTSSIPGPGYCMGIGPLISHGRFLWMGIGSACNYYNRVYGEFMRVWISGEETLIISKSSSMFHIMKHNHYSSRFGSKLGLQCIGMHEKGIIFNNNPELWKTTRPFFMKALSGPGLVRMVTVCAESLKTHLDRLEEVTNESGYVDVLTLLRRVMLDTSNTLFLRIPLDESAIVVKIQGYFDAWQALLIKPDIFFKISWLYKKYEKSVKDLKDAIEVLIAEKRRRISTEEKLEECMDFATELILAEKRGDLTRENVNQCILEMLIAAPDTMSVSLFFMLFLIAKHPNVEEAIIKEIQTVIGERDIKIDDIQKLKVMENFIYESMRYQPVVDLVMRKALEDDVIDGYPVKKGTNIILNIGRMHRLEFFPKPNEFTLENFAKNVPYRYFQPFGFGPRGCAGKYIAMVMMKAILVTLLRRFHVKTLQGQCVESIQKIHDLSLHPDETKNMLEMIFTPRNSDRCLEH
Chain of Aryl hydrocarbon receptor (Homo sapiens) (P35869 whole entry, looked up): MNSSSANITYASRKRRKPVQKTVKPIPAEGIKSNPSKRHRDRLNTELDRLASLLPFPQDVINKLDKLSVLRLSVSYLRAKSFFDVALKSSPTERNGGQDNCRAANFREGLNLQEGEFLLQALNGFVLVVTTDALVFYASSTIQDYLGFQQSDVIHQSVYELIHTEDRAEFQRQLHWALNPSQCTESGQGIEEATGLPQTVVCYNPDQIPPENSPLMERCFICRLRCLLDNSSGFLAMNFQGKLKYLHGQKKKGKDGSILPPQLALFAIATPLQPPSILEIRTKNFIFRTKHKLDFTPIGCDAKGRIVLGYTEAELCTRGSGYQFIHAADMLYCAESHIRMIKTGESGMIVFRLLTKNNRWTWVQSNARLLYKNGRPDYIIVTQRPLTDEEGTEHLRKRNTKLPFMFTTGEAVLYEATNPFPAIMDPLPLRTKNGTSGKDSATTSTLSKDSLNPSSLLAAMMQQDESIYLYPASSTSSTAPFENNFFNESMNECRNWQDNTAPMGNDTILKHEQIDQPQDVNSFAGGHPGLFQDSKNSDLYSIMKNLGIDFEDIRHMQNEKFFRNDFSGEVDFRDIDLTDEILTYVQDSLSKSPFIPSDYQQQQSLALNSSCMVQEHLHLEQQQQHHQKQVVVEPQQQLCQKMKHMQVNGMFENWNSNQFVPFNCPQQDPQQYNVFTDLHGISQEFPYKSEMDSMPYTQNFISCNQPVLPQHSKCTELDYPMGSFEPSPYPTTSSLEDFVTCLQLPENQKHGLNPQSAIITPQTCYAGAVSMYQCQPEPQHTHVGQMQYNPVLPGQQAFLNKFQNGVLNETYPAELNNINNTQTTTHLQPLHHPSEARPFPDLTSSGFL
Chain of Peroxisome proliferator-activated receptor gamma (Homo sapiens) (P37231 whole entry, looked up): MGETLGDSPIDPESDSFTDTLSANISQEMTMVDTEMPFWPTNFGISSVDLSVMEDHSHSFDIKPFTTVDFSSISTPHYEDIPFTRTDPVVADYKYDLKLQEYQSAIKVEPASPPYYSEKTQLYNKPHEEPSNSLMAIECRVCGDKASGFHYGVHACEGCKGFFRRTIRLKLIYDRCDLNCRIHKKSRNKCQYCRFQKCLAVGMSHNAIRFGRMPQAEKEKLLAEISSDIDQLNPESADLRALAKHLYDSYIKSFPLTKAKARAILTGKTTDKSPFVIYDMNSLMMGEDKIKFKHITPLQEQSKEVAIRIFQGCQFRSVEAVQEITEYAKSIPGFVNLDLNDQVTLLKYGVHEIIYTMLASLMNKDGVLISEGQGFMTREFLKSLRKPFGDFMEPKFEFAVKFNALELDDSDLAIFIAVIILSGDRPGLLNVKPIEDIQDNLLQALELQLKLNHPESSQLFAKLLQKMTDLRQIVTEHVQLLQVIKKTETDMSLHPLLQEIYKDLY

O=C(/C=C/c1ccccc1)OC/C=C/c1ccccc1
active: Potency [7] 30.6 µM
inactive: Potency [1] | Potency [2] | outcome [3] | Potency [4] | Potency [5] | Potency [6] | Potency [8] | Potency (Aromatase (Homo sapiens)) | Potency [9] | Potency [10] | Potency [11] | Potency [12] | Potency [13] | Potency [14] | Potency [15]

C=C(C)c1cccc(C(=C)C)c1
inactive: Potency [1] | Potency [2] | outcome [3] | Potency [4] | Potency [5] | Potency [6] | Potency [16] | Potency (Aromatase (Homo sapiens)) | Potency [9] | Potency [10] | Potency [11] | Potency [12] | Potency [17] | Potency [18] | Potency [19] | Potency [13] | Potency [14] | Potency [15]

O=C(O)O
inactive: activity change, negative = cytotoxic [1] -0.346% [at 8.44 µM] | activity, negative = inhibition [2] -9.25% [at 8.44 µM] | activation [3] 0.119% [at 8.08 µM] | activity, negative = inhibition [4] -5.09% [at 6.71 µM] | activity, negative = cytotoxicity [5] 16.5% [at 6.72 µM] | activation [6] -2.02% [at 6.71 µM] | activity change, negative = inhibition [16] 10.7% [at 8.47 µM] | activity change, negative = cytotoxicity [8] -13.4% [at 8.47 µM] | activity, negative = inhibition (Aromatase (Homo sapiens)) -0.932% [at 8.47 µM] | activity change, negative = cytotoxicity [9] -13.2% [at 8.47 µM] | activation [10] -1.17% [at 8.47 µM] | viability change, negative = cytotoxic [11] -24.2% [at 8.47 µM] | activation [12] -5.02% [at 7.08 µM] | ratio activity, negative = inhibition [17] -1.11% [at 5.95 µM] | activation [19] -11.2% [at 8.36 µM] | viability change, negative = cytotoxic [13] 6.5% [at 8.36 µM]

OC1CCCc2ccccc21 (stereo not drawn)
inactive: Potency [1] | Potency [2] | outcome [3] | Potency [4] | Potency [5] | Potency [6] | Potency [7] | Potency [8] | Potency (Aromatase (Homo sapiens)) | Potency [9] | Potency [10] | Potency [12] | Potency [18] | Potency [19] | Potency [13] | Potency [14] | Potency [15]

Cc1c(C)c2c(c(C)c1O)CC[C@@](C)(CCC[C@H](C)CCC[C@H](C)CCCC(C)C)O2
inactive: Potency [1] | Potency [2] | outcome [3] | Potency [4] | Potency [5] | Potency [6] | Potency [7] | Potency [8] | Potency (Aromatase (Homo sapiens)) | Potency [9] | Potency [10] | Potency [11] | Potency [12] | Potency [13] | Potency [14]

CCCCCCCC/C=C\CCCCCCCCN
inactive: Potency [1] | Potency [2] | outcome [3] | Potency [4] | Potency [5] | Potency [6] | Potency [7] | Potency [8] | Potency (Aromatase (Homo sapiens)) | Potency [9] | Potency [10] | Potency [11] | Potency [12] | Potency [19] | Potency [14] | Potency [15]

Cc1cccc(C(=O)O)c1O
inactive: Potency [1] | Potency [2] | outcome [3] | Potency [4] | Potency [5] | Potency [6] | Potency [7] | Potency [8] | Potency (Aromatase (Homo sapiens)) | Potency [9] | Potency [10] | Potency [11] | Potency [18] | Potency [13]

O=C(O)[C@H](O)[C@@H](O)[C@H](O[C@@H]1O[C@H](CO)[C@H](O)[C@H](O)[C@H]1O)[C@H](O)CO
inactive: Potency [1] | Potency [2] | outcome [3] | Potency [4] | Potency [5] | Potency [6] | Potency [7] | Potency (Aromatase (Homo sapiens)) | Potency [9] | Potency [10] | Potency [11] | Potency [12] | Potency [17] | Potency [18] | Potency [19] | Potency [13] | Potency [14] | Potency [15]

COc1c(C)c2c(c(O)c1C/C=C(\C)CCC(=O)OCCN1CCOCC1)C(=O)OC2
inactive: outcome [3] | Potency [5] | Potency [8] | Potency (Aromatase (Homo sapiens)) | Potency [9] | Potency [10] | Potency [11] | Potency [14] | Potency [15]
active: Potency [1] 1.68 µM | Potency [2] 944 nM | Potency [4] 3.38 µM [inconclusive] | Potency [7] 13.3 µM | Potency [17] 473 nM

CCCC[P+](C)(CCCC)CCCC
inactive: Potency [1] | Potency [2] | outcome [3] | Potency [4] | Potency [5] | Potency [8] | Potency (Aromatase (Homo sapiens)) | Potency [9] | Potency [10] | Potency [11] | Potency [18] | Potency [19] | Potency [13]

S=c1nccc[nH]1
inactive: Potency [1] | Potency [2] | outcome [3] | Potency [4] | Potency [5] | Potency [16] | Potency [8] | Potency (Aromatase (Homo sapiens)) | Potency [9] | Potency [10] | Potency [11] | Potency [12] | Potency [18] | Potency [13] | Potency [14] | Potency [15]
active: Potency [7] 30.7 µM

CCN(CC)C(=O)c1cc(S(=O)(=O)Cc2ccccc2)c(N2CCC(c3ccccc3)CC2)cc1N(CC)CCN(C)C
inactive: outcome [3] | Potency [4] | Potency [6] | Potency [7] | Potency [16] | Potency [10] | Potency [15]
active: Potency [1] 3.35 µM and 4.28 µM | Potency [2] 4.22 µM and 4.8 µM | Potency [11] 23.7 µM

CCc1ccc(Br)cc1
inactive: Potency [1] | Potency [2] | outcome [3] | Potency [4] | Potency [5] | Potency [6] | Potency [16] | Potency [8] | Potency (Aromatase (Homo sapiens)) | Potency [9] | Potency [10] | Potency [12] | Potency [18] | Potency [19] | Potency [13] | Potency [14] | Potency [15]

O=C1CCc2cc(OCCCCc3nnnn3C3CCCCC3)ccc2N1
inactive: Potency [1] | Potency [2] | outcome [3] | Potency [4] | Potency [5] | Potency [6] | Potency [7] | Potency [8] | Potency (Aromatase (Homo sapiens)) | Potency [9] | Potency [10] | Potency [11] | Potency [12] | Potency [18] | Potency [13] | Potency [14] | Potency [15]

Clc1nnc(Cl)c2ccccc12
inactive: Potency [1] | Potency [2] | outcome [3] | Potency [4] | Potency [5] | Potency [6] | Potency [7] | Potency (Aromatase (Homo sapiens)) | Potency [9] | Potency [11] | Potency [12] | Potency [18] | Potency [13]

C=C(C)C(=O)OCCCCCCCCCC
inactive: Potency [1] | Potency [2] | outcome [3] | Potency [4] | Potency [5] | Potency [6] | Potency [7] | Potency [8] | Potency (Aromatase (Homo sapiens)) | Potency [9] | Potency [10] | Potency [11] | Potency [12] | Potency [18] | Potency [19] | Potency [13] | Potency [14]

OC/C=C/CO
active: Potency [19] 21.6 µM
inactive: Potency [1] | Potency [2] | outcome [3] | Potency [4] | Potency [5] | Potency [8] | Potency (Aromatase (Homo sapiens)) | Potency [9] | Potency [10] | Potency [11] | Potency [12] | Potency [17] | Potency [14] | Potency [15]
